# High-throughput results (PubChem BioAssay)
# Vif-A3F inh – blocks the Vif interaction with APOBEC3F; HeLa A3F-eYFP + Vif (tagged APOBEC3F with the HIV-1 protein that degrades it), YFP fluorescence increase; Potency, µM (highest dose often 46.1 µM), inactives show top-dose activity, negative = active; actives 0.2% (n = 390,000); AID 602313; further: potency means the concentration at half of the fitted maximal effect; % of control where 0% means no effect; nearly all actives have a fitted effect of over 65% in size
#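 HeLa cells stably expressing Vif plus C-terminally eYFP-tagged A3F were seeded, incubated overnight at 37 deg C, dosed with compound, incubated overnight again at 37 deg C. Yellow fluorescence (Ex 488/Em 500-530) reported blocked Vif-mediated A3F-eYFP degradation.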
# Giardia kill – Giardia lamblia killing; actives 0.15% (n = 340,000); activity change, % at 7.66 µM, hits read low; Giardia lamblia trophozoite viability; in the data active means activity change below about -80%; inconclusive means between about -30% and that limit;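 further: parasites exposed to compound for two days anaerobically before the ATP read; on the % scale 0 is the no-effect control and ±100 the full control effect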
#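 Trophozoite viability was measured as ATP-dependent luminescence, read 15-30 min after reagent addition. Before that, parasites at 100 cells/well were exposed to compounds for 48 h, anaerobically, at 37 deg C.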
# IL1B secr inh – blocks inflammasome-driven IL-1 beta release | actives 4.7% (n = 360,000) | AID 743279 | THP-1 LPS/ATP IL-1B secretion, AlphaLISA, 16 h; stronger effect = lower value | activity change, % at 57.5 µM; in the data active means activity change below about -50%; inconclusive means mostly about -30% to -49%; further: on the % scale 0 is the no-effect control and ±100 the full control effect
#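 Secreted IL-1B measured by AlphaLISA bead assay after 16 h compound exposure of THP-1 cells; compounds (final up to 57.5 uM) added 1 h before LPS (250 ng/mL) and ATP (1.25 mM) stimulation; lower signal means less secretion.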
# MCF10A rerep – DNA re-replication induction in MCF 10a cells | MCF 10A DNA re-replication, Hoechst nuclear intensity, 48 h | Potency, µM (series often up to 46.1 µM), without a hit: top-dose activity, positive = re-replication, usual class: activators | actives 2.9% (n = 350,000) | AID 624296; further: potency means the concentration at half of the fitted maximal effect; % of control where 0% means no effect; nearly all actives have a fitted effect of over 50% in size
# Vif-A3G inh – Vif-A3G binding inhibition; Q9HC16; HeLa A3G-eYFP + Vif (tagged APOBEC3G with the HIV-1 protein that degrades it), YFP fluorescence, overnight; Potency, µM (highest dose often 46.1 µM), for the others: at the top dose activity, negative = active, most hits filed as inhibitors; actives 0.076% (n = 410,000); AID 602310; further: potency means the concentration at half of the fitted maximal effect; on the % scale 0 is the no-effect control and ±100 the full control effect; nearly all actives have a fitted effect of over 60% in size
# Target sequence (Q9HC16 whole entry, looked up): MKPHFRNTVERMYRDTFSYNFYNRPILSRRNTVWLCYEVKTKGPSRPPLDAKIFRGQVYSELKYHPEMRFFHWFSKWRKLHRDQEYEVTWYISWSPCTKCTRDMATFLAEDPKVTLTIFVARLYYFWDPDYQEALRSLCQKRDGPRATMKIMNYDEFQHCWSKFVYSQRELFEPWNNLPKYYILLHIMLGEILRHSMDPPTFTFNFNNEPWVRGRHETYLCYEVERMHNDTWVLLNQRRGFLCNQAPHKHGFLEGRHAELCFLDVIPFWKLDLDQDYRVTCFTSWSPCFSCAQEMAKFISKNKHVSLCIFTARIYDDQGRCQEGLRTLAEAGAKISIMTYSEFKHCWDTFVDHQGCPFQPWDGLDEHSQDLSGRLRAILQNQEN
#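 Read-out is eYFP fluorescence (Ex 488/Em 500-530) from Vif-expressing HeLa A3G-eYFP cells; more signal means A3G escaped Vif-mediated degradation. Cells plated overnight, compound pinned in, incubated overnight at 37 deg C.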
# SW480 rereplic – inducers of DNA re-replication in SW480 colon cancer cells; SW480 DNA re-replication, Hoechst DNA content imaging, 48 h; Potency, µM (titrated, usually from 46.1 µM), for inactives: at the top dose re-replication activation, actives largely listed as activators; actives 1.8% (n = 340,000); further: potency means the concentration at half of the fitted maximal effect; % of control where 0% means no effect; nearly all actives have a fitted effect of over 55% in size
#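 First, 250 cells per well were seeded. Next, compound or vehicle (23 nL) was pinned in, plates sat 48 hr at 37 C. Finally Hoechst was added for 40 min before fluorescence scanning.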
# * marks the source's active call; other numbers are inactive results; ? = inconclusive; . = not tested or not shown; ! = not active in a repeat; [ ] = remark or other dose. The list is not random: actives were taken first. Their share in the collection is about 6.9%. Unless noted, the call rests on the fitted dose curve; in most records, active means well fitted curve in the direction sought with a large enough effect; inconclusive means small, poorly fitted or top-dose-only effect, or another doubt; inactive means no such curve, though single readings can be large; an effect the other way counts as inactive or inconclusive.
SMILES,Vif-A3F inh,Giardia kill,IL1B secr inh,MCF10A rerep,Vif-A3G inh,SW480 rereplic
Cc1nn(-c2ccc(N3CCCCC3)nn2)c(C)c1CCC(=O)Nc1ccc(F)cc1F,-3%,.,.,.,-12%,.
COC(=O)C1=CN(Cc2ccc(OC)cc2)C=C(C(=O)OC)C1c1cc(OC)c(OC)c(OC)c1,-16%,-23,?,?,-8%,-87%
COc1ccc(C(C(=O)NC2CCCC2)N(Cc2ccccc2)C(=O)c2nsc(Cl)c2Cl)cc1 (stereo not given),-5%,22,-19,0%,0%,9%
Cc1ccccc1NS(=O)(=O)c1ccc(C(=O)N2CCCC2)cc1,7%,-6,0,3%,0%,-5%
CCC(CC)C(=O)N1CCc2cc(OC)c(OC)cc2C1COc1ccc(C(=O)OC)cc1 (stereo not given),10%,.,.,.,1%,.
O=S(=O)(c1ccc(N=C2NN=C(c3cc(F)ccc3F)CS2)cc1)N1CCOCC1,-1%,-26,-76*,11%,-9%,?
Cc1ccc2c(c1)C(=O)C(=O)N2CC1COc2ccccc2O1 (stereo not given),19%,-5,-93*,?,-16%,23µM*
O=C(Nc1ccc(Br)cc1)c1ccccc1Br,-2%,0,-56*,5%,-2%,1%
O=C(CCl)Nc1cccc(S(=O)(=O)NC2=NCCCCC2)c1,5%,-18,-99*,?,?,25%
C[C@@H](C(=O)NCc1ccccn1)[C@H]1C[C@]1(C)[C@H](NC(=O)OCc1ccccc1)c1ccccc1,0%,21,-24,21µM*,-13%,-2%
CCOc1ccccc1O[C@@H](c1ccccc1)[C@@H]1CNCCO1,.,.,.,13%,.,3%
CCN1C(=C(C#N)C#N)C=Cc2cc(C)ccc21,-13%,22,-22,?,0%,-12%
COc1cc2ncnc(NCc3cccc(F)c3F)c2cc1OC,3%,-8,12,-8%,-6%,-8%
CCCCCCCCCCCCCCCC[N+](C)(C)CC,-6%,-4,-1,?,-3%,?
Fc1ccc(NC(=S)NCc2ccccc2Cl)cc1,4%,-20,-71*,6%,-2%,?
CCOC(=O)N1CCc2c(sc(NCc3cccc(F)c3)c2C(=O)Nc2ccc(OCC)cc2)C1,-1%,.,.,.,1%,.
O=C(N/N=C/c1cc(Br)cc(Br)c1O)c1ccncc1,?,8,164,?,1%,1µM*
CN1CCN(c2ccccc2NC(=O)c2ccc(-c3cccc([N+](=O)[O-])c3)o2)CC1,-7%,23,0,?,0%,?
CCCn1nc(NC(=O)c2ccncc2)c2cc3ccccc3nc21,-5%,-10,?,5%,-2%,1%
Cc1cc(OCCCCn2ccnc2)cc(C)c1Cl,-18%,1,-70*,?,-6%,2%
CN(C)S(=O)(=O)c1cccc(NC(=O)CSc2ncnc3ccccc23)c1,19%,50,-100*,?,-20%,?
O[C@H]1C[C@H](c2ccccc2)N(Cc2cccs2)C[C@@H]1n1cc(-c2ccc(F)cc2)nn1,3%,.,-79*,.,0%,.
Cc1cccc(N2CCN(C(=O)CN3C(=O)COc4ccc(S(=O)(=O)N5CCC(C)CC5)cc43)CC2)c1C,5%,.,.,.,2%,.
O=C(C[n+]1ccc(Cc2ccccc2)cc1)Nc1ccc([N+](=O)[O-])cc1Cl,0%,15,?,?,0%,11%
CN(C)CCCN(C(=O)c1ccc2c(c1)CCCC2)c1nc2c(F)cccc2s1,-7%,2,-62*,13%,3%,?
SMILES,Vif-A3F inh,Giardia kill,IL1B secr inh,MCF10A rerep,Vif-A3G inh,SW480 rereplic
CC(C)c1nc(N(C)S(C)(=O)=O)nc(-c2ccc(F)cc2)c1/C=C/C(O)CC(O)CC(=O)O (stereo not given),.,.,.,0%,.,?
Cc1ccnc(NC(=O)C2CCN(S(=O)(=O)c3ccc4c(c3)CC(C)N4C(=O)C3CCC3)CC2)c1 (stereo not given),-1%,4,-69*,?,3%,?
S=C(NCCSCc1ccccc1Cl)Nc1ccccc1,0%,-4,-14,13µM*,11%,-1%
CCCc1nnc(NC(=O)CCS(=O)(=O)c2ccccc2)s1,-5%,17,-58*,?,-22%,0%
CCCCC(=O)N1CCN(c2nc3ccc(Br)cc3s2)CC1,-2%,-6,-88*,8%,0%,-4%
CCCOc1ccc(NC(=O)CC2C(=O)N(CC)C(=S)N2CCNC(C)=O)cc1 (stereo not given),-6%,-5,8,?,2%,24%
CCn1c(=O)c2cc(C(=O)NCCc3ccc(OC)c(OC)c3)sc2c2ccccc21,-3%,.,.,.,-8%,.
COc1ccc(OC)c(CC(NC(C)=O)C(=O)NC2CCN(c3c(Cc4ccccc4)c(C)nc4ncnn34)CC2)c1 (stereo not given),-15%,-15,?,7%,0%,8%
N#CC1=C2SCC(O)(c3ccccc3)N2C(=O)CC1c1ccccc1 (stereo not given),5%,2,-11,5.8µM*,?,12µM*
O=C(NCc1ccccc1)c1ccc(CS(=O)Cc2cccc(Cl)c2)o1 (stereo not given),0%,.,-21,.,-5%,.
COc1ccc(NC(=O)c2cccc(S(=O)(=O)Nc3ccc(Br)cc3)c2)cn1,-3%,0,-80*,?,-1%,-4%
O=C(CCCc1ccccc1)NCCc1ccccc1,7%,-6,-8,0%,2%,-1%
C#CCOCCOCCOCCNc1nc(N2CCOCC2)nc(N2CCN(C(=O)CCCCCCCCCCNC(=O)[C@@H]([C@H](C)CC)n3cc(CCCCCN)nn3)CC2)n1,-15%,-17,2,12µM*,0%,?
CCc1ccc(OCCCC(=O)Nc2cccc(C(=O)O)c2)cc1,5%,-26,8,6%,12%,23µM*
COc1cc2ccc(=O)oc2c(O[C@@H]2O[C@H](CO)[C@@H](O)[C@H](O)[C@H]2O)c1O,0%,16,3,16µM*,-2%,8.2µM*!
CCOC(=O)C1=C(C)NC(C)=C(C(=O)OCC)C1c1ccccc1C=CC(=O)OC(C)(C)C,.,.,.,?,.,30µM*
CCN(c1cccc(C)c1)c1ncnc2c1cnn2-c1cccc(Cl)c1,1%,.,.,.,-1%,.
O=C1C(NS(=O)(=O)c2cccs2)=C(N2CCOCC2)C(=O)c2ccccc21,15%,-16,10,-4%,-1%,-6%
CC(C)C1=CC2=CC[C@@H]3[C@](C)(CCC[C@@]3(C)C(=O)O)[C@H]2CC1,.,.,.,2%,.,-10%
Cc1cc(NC(=O)c2cc(-c3ccncc3)nc3ccccc23)ccc1Br,10%,23,-50*,?,-20%,10%
COc1ccc(C(CCN2CCOCC2)c2c(O)cc(OC)cc2OC)cc1 (stereo not given),-1%,10,-5,24%,-1%,?
COc1ccc(C(=O)c2ccc(C)cc2)c(OC)c1OC,-2%,19,18,16µM*,?,?
